Assay outcomes deposited in PubChem by Sanford-Burnham Center for Chemical Genomics.
Only some compounds are listed: those with a hit (about 3% of all), similar ones and a draw of the others.
SENP7 block – SENP7 protease inhibitors, primary screen, biochemical, luminescence, uHTS; Sentrin-specific protease 7 (Homo sapiens), Q9BQF6; recombinant SENP7, Z-RLRGG-aminoluciferin luminescence, 40 min; inhibition, % at 5 µM; actives 1.5% (n = 330,000); AID 434973, 2010;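 active means inhibition above about 50% at the single test dose, limit read from the data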
Target sequence (Q9BQF6 706-1050 limits assumed): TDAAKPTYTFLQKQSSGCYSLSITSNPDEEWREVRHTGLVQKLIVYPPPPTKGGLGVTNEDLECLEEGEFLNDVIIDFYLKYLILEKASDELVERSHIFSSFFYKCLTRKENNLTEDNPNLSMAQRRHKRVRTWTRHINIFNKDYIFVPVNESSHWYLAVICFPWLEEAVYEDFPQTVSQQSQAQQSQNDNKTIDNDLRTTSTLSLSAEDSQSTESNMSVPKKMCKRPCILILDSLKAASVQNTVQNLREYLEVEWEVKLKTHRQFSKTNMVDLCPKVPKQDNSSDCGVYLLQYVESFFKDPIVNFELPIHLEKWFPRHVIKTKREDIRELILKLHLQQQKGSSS
TRAIL sens C8 – viability loss with TRAIL in NB7+C8 cells, primary screen, TRAIL sensitizer project, cell-based, ATPlite luminescence | AID 624354, 2012 | inhibition (viability loss, TRAIL sensitization), % at 10 µM | actives 1% (n = 360,000);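 active means compounds causing at least 50% loss of cell viability in the single-dose screen, relative to plate controls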
SENP6 inh – SENP6 protease inhibitors, primary screen, biochemical, luminescence, uHTS; Sentrin-specific protease 6 (Homo sapiens), Q9GZR1; Recombinant SENP6 catalytic domain, aminoluciferin luminescence; inhibition, % at 10 µM; actives 1.8% (n = 330,000); AID 2599, 2010;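 active means inhibition above about 50% at the single tested dose, limit read from the data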
PPC-1+TRAIL kill – compounds killing PPC-1 cancer cells with TRAIL present, primary screen, TRAIL potentiator project, ATPLite luminescence, uHTS. actives 0.41% (n = 220,000). cell killing (% activity), % at 4 µM or 5 µM. PPC-1 cells + TRAIL, ATPLite viability luminescence;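 active means cell killing above 50% in the first pass at 4 µM, then a duplicate retest at 5 µM averaging 50% or more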
SENP8 block-1 – SENP8 protease inhibitors, primary screen, biochemical, luminescence. Sentrin-specific protease 8 (Homo sapiens), Q96LD8. purified SENP8, Z-RLRGG-aminoluciferin cleavage. inhibition, % at 10 µM. actives 1.2% (n = 330,000). AID 2540, 2010; in the data active means inhibition above about 50%
Target sequence (Q96LD8 whole entry, looked up): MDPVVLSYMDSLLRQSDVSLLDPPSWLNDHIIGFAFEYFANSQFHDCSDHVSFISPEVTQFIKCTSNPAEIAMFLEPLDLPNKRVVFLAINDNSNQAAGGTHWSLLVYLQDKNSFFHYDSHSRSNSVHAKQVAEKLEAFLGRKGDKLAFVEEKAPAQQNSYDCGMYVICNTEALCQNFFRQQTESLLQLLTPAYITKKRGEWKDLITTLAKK
SENP8 block-2 – human SENP8 protease inhibitors, primary screen, biochemical, fluorescence, Nedd8 protein substrate, uHTS; Sentrin-specific protease 8 (Homo sapiens), Q96LD8; recombinant SENP8; inhibition, % at 20 µM; actives 0.64% (n = 360,000); AID 602440, 2012; in the data active means inhibition mostly above about 40%, no sharp cut-off; inactive means mostly below about 27%
A number is an active result; . = inactive; / = not tested or not shown.

SMILES | SENP7 block | TRAIL sens C8 | SENP6 inh | PPC-1+TRAIL kill | SENP8 block-1 | SENP8 block-2
CC1(c2ccc3c(c2)OCCCO3)NC(=O)N(CC(=O)Nc2cccc(C#N)c2)C1=O (stereo unspecified) | . | . | . | / | . | .
CC1=NN(c2ccccc2)C(=O)C1N=Nc1ccc(S(N)(=O)=O)cc1 (stereo unspecified) | . | . | . | . | . | 52
COc1ccc(-n2nnc3c(SCC(=O)Nc4ccc5c(c4)OCCO5)ncnc32)cc1 | . | / | 54 | . | . | /
CN(C(=S)NC(=O)c1ccc(Cl)cc1)C1CCCCC1 | . | 50 | . | / | . | .
COC(=O)c1c[nH]c2c1-c1cc(C(=O)OCc3ccccc3)n(S(=O)(=O)c3ccc(C)cc3)c1C(=O)C2=O | / | 69.5 | / | / | / | 104.9
Cn1c2ccccc2c(=O)n2c(=O)c3ccccc3cc12 | 95.3 | / | 90.4 | . | 96.9 | /
O=C(Nc1ccccc1)OCC1CCCN2CCCCC12 (stereo unspecified) | . | . | . | . | . | .
CCc1cc(C(=O)N(C)CC(=O)N(CC(C)C)c2c(N)n(CC(C)C)c(=O)[nH]c2=O)sc1C | . | . | . | / | . | .
CN(C(=O)c1cccc(NC(=O)Cc2ccc(NC(=O)C3CCCN(C(=O)C4CC4)C3)cc2)c1)C1CCC1 (stereo unspecified) | / | . | / | / | / | .
C/C(=N\NC(=O)c1ccc(O)cc1)c1cccc(NC(=O)c2ccc(Cl)cc2)c1 | . | 66 | . | / | . | .
Cc1cc(Cl)n2ncc(-c3ccccc3)c2n1 | . | 91.0 | . | . | . | .
C=CCC1NS(=O)(=O)OCC1C(C)C (stereo unspecified) | . | . | . | / | . | .
CC[n+]1c(/C=C/c2c[nH]c3ccccc23)ccc2cc(C)ccc21 | . | / | . | 92 | . | /
COc1cc(/C=C(\C#N)c2nc3ccccc3[nH]2)cc(OC)c1O | / | . | / | . | / | .
COc1ccccc1N1C(=O)C(Cl)=C(Nc2ccccc2O)C1=O | / | . | / | . | / | .
COC(=O)c1c(NC(=O)c2ccc(OC(C)C)cc2)sc2c1CC(C)(C)NC2(C)C | . | 72 | . | . | . | .
Cc1ccc(N(CCC#N)C(=O)CCl)cc1C | . | 87 | . | . | . | .
CCOC(=O)/C(=C\c1cccnc1)C(=O)c1cc(C(C)=O)c(Nc2ccccc2)s1 | . | 94 | . | . | . | .
CN(C)S(=O)(=O)c1ccc(N2CCN(S(=O)(=O)c3ccc(F)cc3)CC2)c(Cl)c1 | . | 53 | . | . | . | .
CC(=O)c1ccc(NC(=O)/C(=C\c2ccccc2)NC(=O)/C=C/c2ccccc2)cc1 | . | . | . | . | . | .
CCCCCCOC(=O)Nc1ccc(S(=O)(=O)Nc2cccc([N+](=O)[O-])c2)cc1 | . | . | 52 | . | . | .
CCC(=O)Oc1ccc2c(c1)O/C(=C\c1ccco1)C2=O | . | . | . | . | . | .
CC(=NNc1ccc2ccccc2n1)c1ccccc1O | / | 76.9 | / | / | / | .
CC1(C)N=C(N)N=C(N)N1c1ccccc1 | . | 85 | . | . | . | .
CN(Cc1ccccc1)C(=O)c1[nH]c(C(F)(F)F)nc1-c1ccccc1 | / | . | / | / | / | .
SMILES | SENP7 block | TRAIL sens C8 | SENP6 inh | PPC-1+TRAIL kill | SENP8 block-1 | SENP8 block-2
C/C(=N\NC(=O)c1ccccc1F)c1cccc(NC(=O)c2ccc(C)cc2)c1 | . | 59 | . | / | . | .
COc1cc([N+](=O)[O-])cc(/C=N/NC(=O)c2cc(C)nc3ccccc23)c1O | . | . | . | . | . | .
O=C(Nc1ccccn1)c1ccc2c(=O)n3c(nc2c1)CCCCC3 | . | 60 | . | / | . | .
Cc1ccccc1N(Cc1cc(=O)[nH]c2ccccc12)C(=O)CCl | . | . | . | / | . | .
COC(=O)CC1(c2ccccc2)C(=O)c2ccccc2C1=O | . | . | . | . | . | .
OCC1OC(n2ccc3c2ncn2ncnc32)C(O)C1O (stereo unspecified) | / | 81.8 | / | / | / | .
COc1ccc(CCCC(=O)N/N=C/c2cccc(OC)c2O)cc1C | . | 52 | . | . | . | .
O=C(/C=C/c1ccc2c(c1)OCO2)c1ccco1 | . | . | . | . | . | .
O=C(c1cc2c(s1)CCCC2)n1cccn1 | 64 | . | 58 | . | . | .
O=C(O)c1cccc(Sc2cc(Cl)ccc2C(=O)O)c1 | . | . | . | / | . | .
O=C(NC1C(=O)NNC1c1ccccc1)c1ccc(F)cc1 (stereo unspecified) | . | . | . | . | . | .
CCOc1ccc(OCC)c(NC(=O)C2CCN(c3nn4c(=O)cc(C)nc4s3)CC2)c1 | . | 67 | . | . | . | .
COc1ccc(C)c2sc(N(CCCN(C)C)C(=O)c3ccc(S(=O)(=O)N4CCc5ccccc5C4)cc3)nc12 | / | 93 | / | / | / | .
CC1(C)N=C(N)N=C(N)N1c1ccc(CCCCc2ccccc2)cc1 | / | 65 | / | / | / | .
Cc1ccc2nc(SCC(=O)c3c(N)n(C4CC4)c(=O)[nH]c3=O)[nH]c2c1 | . | . | . | / | . | .
COCCNC(=O)/C(C#N)=C/c1cc(C)n(-c2ccc(C)cc2)c1C | . | 62 | . | . | . | .
CC(=O)C12OC(C)(C)OC1CC1C3CCC4=CC(=O)C=CC4(C)C3(F)C(O)CC12C (stereo unspecified) | / | . | / | / | / | .
COc1cc(C(CC(=O)Nc2cccc(C)n2)N2Cc3ccccc3C2=O)cc(OC)c1OC (stereo unspecified) | . | . | . | / | . | .
Cc1ccc(NC(=O)COC(=O)C2CCC2)cc1S(=O)(=O)N1CCOCC1 | . | . | . | / | . | .
COc1ccc(C(=O)Nc2nccs2)cc1OC | . | . | . | . | . | .
COc1ccc(OC)c2sc(N(CCCN(C)C)C(=O)c3ccc(S(=O)(=O)N4CCc5ccccc5C4)cc3)nc12 | . | / | . | / | . | /
COc1ccc(-c2cc3c(=O)n(CC(=O)NCCCN4CCC(Cc5ccccc5)CC4)ncn3n2)cc1 | . | 83 | . | / | . | .
Nc1n[nH]c(N)c1N=Nc1cccc(C(F)(F)F)c1 | . | . | . | / | . | 44
O=C(COC(=O)[C@@H]1CCCN1S(=O)(=O)c1ccccc1F)NCc1ccc2c(c1)OCO2 | . | . | . | / | . | .
COCOc1ccc(-c2ncc(OC)nc2NC(=O)c2cc(C)oc2C)cc1 | / | . | / | / | / | .
SMILES | SENP7 block | TRAIL sens C8 | SENP6 inh | PPC-1+TRAIL kill | SENP8 block-1 | SENP8 block-2
O=C(O)c1cccc2c1C(=O)c1cc([N+](=O)[O-])cc([N+](=O)[O-])c1-2 | / | . | / | / | / | 44
CC1=C(C(=O)N2CCOCC2)CC(CC(=O)NC2CCCC2)C(=O)N1Cc1ccc(F)cc1 (stereo unspecified) | / | . | / | / | / | .
CC12C=CC(=O)C=C1CCC1C2C(O)CC2(C)C1CCC2(O)C(=O)CO (stereo unspecified) | / | . | / | / | / | .
CSC1=NSC2=NC(=O)/C(=C\c3cccs3)C(=N)N12 | / | . | / | . | / | .
Cc1cc(N/N=C/c2ccc(O)cc2O)nc(-n2nc(C)cc2C)n1 | / | . | / | 55 | / | .
O=C(c1ccc(S(=O)(=O)Nc2ccccc2F)cc1)N1CCCC1 | . | . | . | / | . | .
CNC(=O)c1cc2c(ccc3ccccc32)o1 | . | . | . | . | . | .
